The sample as a whole holds a higher share of hits than the screen did.
Methyltransferases: Primary Screen for Target Class Profiling of Small Molecule Inhibitors of Methyltransferases | purified enzyme, MTase-Glo SAH luminescence; hits give low values | calls only at 40 µM | 25,000 tested, 3.9% active | AID 1745853, 2022; call rule not given here
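Each enzyme was assayed with SAM and its substrate. SAH formation detected by MTase-Glo luminescence; single-point 40 uM screen[…].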
Numbers without * were called inactive; i = inactive; + = active, no number; ! = repeats disagree. % is scaled to controls: 0 for no effect and ±100 for the full control effect.

SMILES	Methyltransferases
COc1ccc(CCN2C(=O)c3cc4ccccc4n3CC2(C)C(=O)NCc2ccccc2)cc1OC (configuration not stated)	i
Nc1nc(NCC2CCC(CNS(=O)(=O)c3cccc4ccccc34)CC2)nc2ccccc12 (configuration not stated)	+
CCS(=O)(=O)N(Cc1cccnc1)c1cccc(-c2ccc(C#N)cc2)c1	i
COc1cccc(N2C(=O)CSc3c(c4ccccc4n3C)C2C(=O)NCc2ccc(F)cc2)c1 (configuration not stated)	i
COC(=O)c1cc2n(n1)CC(C)(C(=O)NC1CCCCCC1)N(Cc1cccc(OC)c1OC)C2=O (configuration not stated)	i
COc1cc(N2CCOCC2)ccc1Nc1ncc(F)c(Nc2ccccc2NS(C)(=O)=O)n1	+
Cc1cccc(CNC(=O)C2(C)Cn3cnc(C(=O)NCc4ccccc4)c3C(=O)N2C2CC2)c1 (configuration not stated)	i
Cc1cc2c(cc3n2CC(C)(C(=O)NC2CCCCCC2)N(CC(C)c2ccccc2)C3=O)o1 (configuration not stated)	i
CC(=O)O[C@H]1[C@@H](O)[C@H](O[C@H]2[C@@H]3C=CO[C@@H](O[C@H]4O[C@@H](CO)[C@H](O)[C@@H](O)[C@@H]4O)[C@@H]3[C@@]3(CO)O[C@@H]23)O[C@@H](C)[C@@H]1OC(=O)/C=C/c1ccccc1	i
COc1ccc(CN2C(=O)c3ccc(-c4ccco4)n3CC2(C)C(=O)NC2CCCCC2)c(OC)c1OC (configuration not stated)	i
O=C(O)Cc1ccc2oc(-c3ccc(NC(=O)/C=C/c4ccc(Br)cc4)c(F)c3)nc2c1	i
COC(=O)CC1OC(C)C2=C(O)c3c(O)cccc3C(=O)C23OC13 (configuration not stated)	+
CC1(C(=O)NCC2CCCO2)Cn2c(cc3ccccc32)C(=O)N1Cc1ccccc1Br (configuration not stated)	i
CCn1cc(-c2ccc(Cl)cc2)cc1C(=O)N1CCN(c2ccccn2)CC1	i
COCCCNC(=O)C1(C)Cn2nc(-c3ccccc3)cc2C(=O)N1Cc1ccc(OC)cc1 (configuration not stated)	i
CN(CCN1CCCCCC1)C(=O)c1cc(COc2ccccc2)[nH]n1	i
CCCn1c(=O)c2cc(F)ccc2n2c(SCC(=O)Nc3ccc(Cl)cc3)nnc12	i
CC(=O)N1CC2(CCCN2Cc2cccc(C(N)=O)c2)Cc2ccccc21 (configuration not stated)	i
Cc1ccc(Cn2c(=O)c3ccccc3n3c(SCC(=O)Nc4ccc(F)cc4)nnc23)cc1	i
C[C@@H]1CC[C@]2(C(=O)O)CC[C@]3(C)C(=CCC4[C@@]5(C)C[C@@H](O)[C@H](O)[C@@](C)(CO)C5CC[C@]43C)C2[C@H]1C (some centres not stated)	i
CC(C)OCCCn1c(=O)c2ccccc2n2c(CCC(=O)N3CCN(c4ccccc4F)CC3)nnc12	i
COc1cccc(NC(=O)c2cc3n(n2)CC(C)(C(=O)NC2CCCCCC2)N(C)C3=O)c1 (configuration not stated)	i
O=C(CCn1ccc2cc(S(=O)(=O)N3CCCCC3)ccc21)NCc1ccco1	i
O=C(O)C1(Cc2cccc(Nc3nccs3)n2)CCC(Oc2cccc(Cl)c2F)CC1 (configuration not stated)	+!
Cc1ccc(C(=O)Cn2nc3n(CCCOC(C)C)c(=O)c4ccccc4n3c2=O)cc1	i
SMILES	Methyltransferases
COc1cccc(CSc2nnc3n(CC(C)C)c(=O)c4ccc(C(=O)NC(C)C)cc4n23)c1	i
C=C1C(=O)O[C@@H]2/C=C(\C)C(=O)/C=C/[C@](C)(O)C[C@@H](OC(=O)C(C)C)[C@@H]12	+
Cc1ccc(Cn2c(=O)c3ccc(C(=O)NC(C)C)cc3n3c(=O)n(CC(=O)NC(C)(C)C)nc23)cc1	i
COc1ccc(-c2nnc(-c3ccc(OC)c(S(=O)(=O)N4CCCCCC4)c3)o2)cc1OC	i
COc1ccc(CNC(=O)c2cnc3c(c2)N(C(=O)CCc2ccccc2)CCC3)cc1OC	i
CN(CC(=O)Nc1ccc(F)c(Cl)c1)S(=O)(=O)c1ccc2[nH]c3c(c2c1)CCCC3	i
CCCN1C(=O)c2c(C(=O)NCCc3ccc(C)cc3)ncn2CC1(C)C(=O)NCc1ccc(C)cc1 (configuration not stated)	i
NS(=O)(=O)c1ccc(-n2nc(C(F)(F)F)cc2-c2ccc(Cl)cc2)cc1	i
Cc1ccc(CNC(=O)c2ccc3c(=O)nc4c(-c5ccc(C)cc5)n[nH]n4c3c2)cc1	i

Screening data deposited in PubChem BioAssay by National Center for Advancing Translational Sciences (NCATS).
